These results are taken from PubChem BioAssay (EPA / NIEHS).

Read-out in test [1]: Cytochrome P450 (CYP1A1), CYP1A1 (gene 1543)
As to the kind of experiment: LTEA_HepaRG_CYP1A1: Life Technologies and Expression Analysis (LTEA) Assay for Cytochrome P450 (CYP1A1) using HepaRG (AID 2283454). As to conditions: mRNA level, 48 h; actives raise or lower the signal. A digest of the protocol:
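Differentiated human HepaRG cells, after 48 h plating, exposed in duplicate for 48 h in serum-free induction medium to 8 half-log concentrations up to 100 uM in 0.5% DMSO. CYP1A1 mRNA by qRT-PCR, normalized to ACTB/GAPDH/POLR2A; bidirectional fit versus DMSO.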

Read-out in test [2]: CFLAR gene, CFLAR (gene 8837)
Put plainly: LTEA_HepaRG_CFLAR: Life Technologies and Expression Analysis (LTEA) Assay for CFLAR gene using HepaRG (AID 2283455). The following applies: mRNA level, 48 h; actives raise or lower the signal. The essentials:
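Gain- or loss-of-signal changes in CFLAR transcript were fitted bidirectionally relative to 0.5% DMSO. Cells (HepaRG, duplicate wells) were dosed for 48 h across eight half-log concentrations topping at 100 uM; quantitation by TaqMan qRT-PCR.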

Read-out in test [3]: Forkhead box O1 (FOXO1), FOXO1 (gene 2308)
Put plainly: LTEA_HepaRG_FOXO1: Life Technologies and Expression Analysis (LTEA) Assay for Forkhead box O1 (FOXO1) using HepaRG (AID 2283456). As to conditions: mRNA level, 48 h; actives raise or lower the signal. The essentials: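 Using one lot of HepaRG hepatic cells kept in 0.5% DMSO, the team applied test chemicals in duplicate, half-log dilutions from 100 uM, for 48 h. Expression, normalised to ACTB/GAPDH/POLR2A, was compared with vehicle in either direction.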

Read-out in test [4]: growth arrest and DNA damage 45 (GADD45A), GADD45A (gene 1647)
Put plainly: LTEA_HepaRG_GADD45A: Life Technologies and Expression Analysis (LTEA) Assay for growth arrest and DNA damage 45 (GADD45A) using HepaRG (AID 2283458). As to conditions: mRNA level, 48 h; actives raise or lower the signal. The essentials: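 HepaRG, 48 h exposure, 8 conc. (top 100 uM, half-log steps), 0.5% DMSO vehicle, duplicates. Read-out: qRT-PCR mRNA level, housekeeping-normalized (ACTB/GAPDH/POLR2A). Curves fit bidirectionally vs DMSO baseline.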

Read-out in test [5]: Forkhead box O3 (FOXO3), FOXO3 (gene 2309)
As to the kind of experiment: LTEA_HepaRG_FOXO3: Life Technologies and Expression Analysis (LTEA) Assay for Forkhead box O3 (FOXO3) using HepaRG (AID 2283459). The following applies: mRNA level, 48 h; actives raise or lower the signal. A digest of the protocol: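 Gene-expression endpoint: FOXO3 transcript level by qRT-PCR in HepaRG cultures treated 48 h with chemicals up to 100 uM (half-log, 0.5% DMSO vehicle).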

Read-out in test [6]: ABC Transporter (ABCB1), ABCB1 (gene 5243)
As to the kind of experiment: LTEA_HepaRG_ABCB1: Life Technologies and Expression Analysis (LTEA) Assay for ABC Transporter (ABCB1) using HepaRG (AID 2283460). As to conditions: mRNA level, 48 h; actives raise or lower the signal. The essentials: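 Human liver HepaRG line treated 48 h with up to 100 uM compound (eight half-log points, 0.5% DMSO); ABCB1 mRNA change fitted bidirectionally against DMSO controls.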

Read-out in test [7]: growth arrest and DNA damage 45 (GADD45B), GADD45B (gene 4616)
Put plainly: LTEA_HepaRG_GADD45B: Life Technologies and Expression Analysis (LTEA) Assay for growth arrest and DNA damage 45 (GADD45B) using HepaRG (AID 2283461). As to conditions: mRNA level, 48 h; actives raise or lower the signal. A digest of the protocol: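 Differentiated human HepaRG cells in serum-free induction medium exposed 48 h in duplicate to eight concentrations, top 100 uM, half-log steps, 0.5% DMSO. GADD45B mRNA by TaqMan qRT-PCR, normalized to ACTB, GAPDH, POLR2A; bidirectional fit versus DMSO.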

Read-out in test [8]: ABC Transporter (ABCC3), ABCC3 (gene 8714)
As to the kind of experiment: LTEA_HepaRG_ABCC3: Life Technologies and Expression Analysis (LTEA) Assay for ABC Transporter (ABCC3) using HepaRG (AID 2283462). The following applies: mRNA level, 48 h; actives raise or lower the signal. The essentials:
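Differentiated human HepaRG cells exposed 48 h in serum-free induction medium, 0.5% DMSO vehicle, 8-point half-log series to 100 uM in duplicate. ABCC3 mRNA by qRT-PCR, normalised to ACTB, GAPDH, POLR2A; bidirectional fit vs DMSO.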

Read-out in test [9]: ABC Transporter (ABCB11), ABCB11 (gene 8647)
Put plainly: LTEA_HepaRG_ABCB11: Life Technologies and Expression Analysis (LTEA) Assay for ABC Transporter (ABCB11) using HepaRG (AID 2283463). The following applies: mRNA level, 48 h; actives raise or lower the signal. A digest of the protocol:
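Using HepaRG cultures held in 0.5% DMSO, chemicals were tested at half-log dilutions from 100 uM for 48 h. Induction or suppression of ABCB11 mRNA, normalized to ACTB, GAPDH and POLR2A, was fitted bidirectionally against vehicle.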

Test [10] can be described thus: CEETOX_H295R_TESTO: CeeTox H295R High-throughput Steroidogenesis Assay for Testosterone (TESTO) (AID 2283457). The following applies: actives raise or lower the signal. The essentials: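 H295R adrenal cells, passage ≤10, exposed to chemicals for 48 h. Testosterone in medium measured by MTBE extraction and HPLC-MS/MS against a 7-point standard curve. Bidirectional fit versus DMSO; MTT viability checked in the same wells.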

Calls of active or inactive are those of the source. How the source made its calls: active means hit-call score of the fitted dose curve at least 0.9, where 1 is the maximum; inactive means score below 0.9.

By AC50 is commonly meant the concentration giving half of the maximal activity seen.

As for `O=C(Oc1ccc(Br)cc1)N1CCN2CCC1CC2`, the AC50 in test [1] was 65.1 µM (active). Also, the outcome in [2], in test [3], in test [4], in test [5], in test [6] and in test [7] was inactive. In addition, the call in test [8] was inactive.
For `CS(=O)(=O)NC(=O)c1cc(Oc2ccc(C(F)(F)F)cc2Cl)ccc1[N+](=O)[O-]`, the AC50 in test [1] is 39.3 µM (active); in [6], 0.644 µM (active). In addition, the result in test [2], in test [3], in test [4], in test [5], in test [7] and in [8] was inactive.
Consider `Nc1cc(Cl)cc(C(=O)O)c1Cl`, for which, in test [1], the AC50 was 63.4 µM (active). Besides, the molecule was called inactive in [2], in [3], in test [4], in test [5], in [6] and in [7]. The outcome in test [8] and in [9] was inactive.
`c1ccc2c(c1)-c1cccc3cccc-2c13`: the AC50 in [1] was 33.3 µM (active). Besides, the call in test [2], in [3], in test [4], in test [5], in [6] and in test [7] was inactive. Besides, the call in [8] was inactive.
As to `CCNS(=O)(=O)C(F)(F)C(F)(F)C(F)(F)C(F)(F)C(F)(F)C(F)(F)C(F)(F)C(F)(F)F`, the AC50 in test [1] is 69.3 µM (active). Further, the result in test [2], in [3], in [4], in test [5], in test [6] and in [7] was inactive. Besides, in test [8], the outcome was inactive.
Regarding `CCCSC(=O)N(CCC)CCC`, in test [1], the AC50 is 50 µM (active). Besides, the molecule was classed as inactive in test [2], in test [3], in test [4], in test [5], in test [6] and in test [7]. Further, in test [8], the result was inactive.
With `CCCCC(CC)COC(=O)c1ccc(C(=O)OCC(CC)CCCC)c(C(=O)OCC(CC)CCCC)c1` (stereo unspecified), the AC50 in test [1] was 50 µM (active). Further, the molecule was called inactive in test [2], in test [3], in [4], in [5], in test [6] and in [7]. The result in test [8] and in test [9] was inactive.
As to `[Cl-].[Cl-].[Hg+2]`, the AC50 in test [1] and in [7] was 50 µM (active) each time. The molecule was called inactive in test [2], in test [3], in test [4], in [5], in test [6] and in [8].
Regarding `Nc1ccc(N=Nc2ccccc2)cc1`, the AC50 was 35.8 µM (active) in [1]; 20.8 µM (active) in test [2]; 30.9 µM (active) in [3]; 18.4 µM (active) in test [5]; 15.5 µM (active) in [6]; 29 µM (active) in [7]. The result in [4] was inactive.
Regarding `CC(C)(O)c1cnn2c(-c3ccc(F)c(-c4c(F)cccc4C#N)c3)cnc2n1`, the AC50 is 11.9 µM (active) in test [1], 0.438 µM (active) in test [6] and 13.1 µM (active) in [9]. Besides, the outcome in test [2], in test [3], in test [10], in test [4], in test [5] and in [7] was inactive. Further, the molecule was classed as inactive in [8].
Consider `Clc1ccccc1Cl`, for which the molecule was classed as inactive in [1], in test [2], in [3], in test [4], in test [5] and in [6]. Further, the call in test [7] and in test [8] was inactive.
Regarding `CCOc1cccc(C2(N3CCN(c4ccccc4)CC3)CCC(C)CC2)c1` (stereo unspecified), the AC50 in test [1] is 35.9 µM (active). The outcome in test [2], in [3], in [4], in [5], in test [6] and in test [7] was inactive. Also, the result in [8] was inactive.
`CCC12COCN1COC2`: the AC50 in [1] was 50 µM (active). For the same molecule, the call in test [2], in test [3], in test [4], in test [5], in test [6] and in test [7] was inactive. The outcome in test [8] and in test [9] was inactive.
Consider `O=P(OCCCl)(OCCCl)OCCCl`, for which the AC50 in [1] is 76 µM (active). The molecule was called inactive in [2], in [3], in test [4], in [5], in test [6] and in [7]. Moreover, in test [8], the result was inactive.
With `CC(C)COC(=O)c1ccccc1C(=O)OCC(C)C`, the AC50 in test [1] was 59.1 µM (active). The outcome in [2], in test [3], in test [4], in test [5], in [6] and in test [7] was inactive. In addition, the outcome in [8] was inactive.
On to `CCCCCCCCn1sccc1=O`, for which the AC50 in [1] is 32.8 µM (active); in test [2], 78.9 µM (active); in [8], 73.8 µM (active). Further, the result in [3], in [4], in test [5], in test [6] and in [7] was inactive.
Regarding `ClCCOCCCl`, the outcome in test [1], in [2], in test [3], in [4], in test [5] and in [6] was inactive. Moreover, the result in [7], in test [8] and in test [9] was inactive.
Turning to `Cc1cc(N=Nc2ccccc2C)ccc1N`, the AC50 was 1.05 µM (active) in test [1]; 2.75 µM (active) in [2]; 12.5 µM (active) in [3]; 3.52 µM (active) in [4]; 5.56 µM (active) in [5]; 5.45 µM (active) in test [6]. The AC50 in [7] was 7.67 µM (active); in test [8], 13 µM (active). The result in test [10] was inactive.
For `OCCCBr`, the molecule was classed as inactive in [1], in test [2], in test [3], in test [4], in test [5] and in test [6]. Also, the molecule was called inactive in test [7] and in test [8].
As to `O=[N+]([O-])C(Br)(CO)CO`, the AC50 in test [1] was 50 µM (active). Further, the molecule was called inactive in test [2], in test [3], in test [4], in [5], in test [6] and in test [7]. Besides, the molecule was classed as inactive in test [8].
